{
  "source": "the supplement of paper PMC12582362",
  "note": "Counter-ions that a name gives are not always drawn. Hit rate of the full screen: of about 1,500 compounds, about 30 (2%) showed activity.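 Rule for the calls: active = robust z-score below -2; a few such results were not called.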 What follows is part of a selection rich in actives, with near analogues and random picks from the rest.",
  "data": [
    {"test_system": "optoTopBP1 Flp-In 293 T-REx (HEK293) cells", "experiment": "light-induced TopBP1 condensate (nuclear foci) count, plate-normalised robust z-score vs non-control wells; higher = more TopBP1 condensates (negative = condensation inhibitor), active = hit call of the paper", "details": "10 µM; incubation time 2 h", "values": [
      {"smiles": "COc1cc([C@@H]2c3cc4c(cc3[C@H](O)[C@H]3COC(=O)[C@H]23)OCO4)cc(OC)c1OC", "note": "[Podophyllotoxin]", "light-induced TopBP1 condensate (z-score)": "-2.43 (active)"},
      {"smiles": "CC(=O)O[C@H]1C[C@H](O[C@H]2[C@@H](O)C[C@H](O[C@H]3[C@@H](O)C[C@H](O[C@H]4CC[C@@]5(C)[C@H](CC[C@@H]6[C@@H]5C[C@@H](O)[C@]5(C)[C@@H](C7=CC(=O)OC7)CC[C@]65O)C4)O[C@@H]3C)O[C@@H]2C)O[C@H](C)[C@H]1O[C@@H]1O[C@H](CO)[C@@H](O)[C@H](O)[C@H]1O", "note": "[Lanatoside C]", "light-induced TopBP1 condensate (z-score)": "-1.56 (inactive)"},
      {"smiles": "CC(CCc1ccccc1)NC(C)C(O)c1ccc(O)cc1", "note": "(stereo not given) [Nylidrin]", "light-induced TopBP1 condensate (z-score)": "0.555 (inactive)"},
      {"smiles": "COc1ccc(CCN)cc1OC", "note": "[Homoveratrylamine]", "light-induced TopBP1 condensate (z-score)": "-1.31 (inactive)"},
      {"smiles": "C[C@]12CC[C@@H](O)C[C@H]1CC[C@@H]1[C@@H]2CC[C@]2(C)C(=O)CC[C@@H]12", "note": "[3-alpha-Hydroxy-5-beta-androstan-17-one]", "light-induced TopBP1 condensate (z-score)": "-0.529 (inactive)"},
      {"smiles": "C#C[C@]1(O)CC[C@H]2[C@@H]3CCC4=CC(=O)CCC4=C3C=C[C@@]21CC", "note": "[Gestrinone]", "light-induced TopBP1 condensate (z-score)": "0.545 (inactive)"},
      {"smiles": "O=C([O-])c1ccccc1-c1c2cc(Br)c(=O)cc-2oc2[c]([Hg+])c([O-])c(Br)cc12.[Na+].[Na+].[OH-]", "note": "[Merbromin]", "light-induced TopBP1 condensate (z-score)": "-0.221 (inactive)"},
      {"smiles": "C[C@]12CC[C@@H](O)C[C@@H]1CC[C@@H]1[C@@H]2CC[C@]2(C)C(=O)CC[C@@H]12", "note": "[Androsterone]", "light-induced TopBP1 condensate (z-score)": "0.981 (inactive)"},
      {"smiles": "CC(=O)O[C@H]1CC[C@@]2(C)C(=CC[C@@H]3[C@@H]2CC[C@]2(C)C(=O)CC[C@@H]32)C1", "note": "[Dehydroisoandosterone 3-acetate]", "light-induced TopBP1 condensate (z-score)": "-0.674 (inactive)"},
      {"smiles": "COc1cc2c(c(OC)c1OC)-c1ccc(OC)c(=O)cc1[C@@H](NC(C)=O)CC2", "note": "[Colchicine]", "light-induced TopBP1 condensate (z-score)": "-1.18 (inactive)"},
      {"smiles": "C[C@]12CC[C@H](O)C[C@@H]1CC[C@@H]1[C@@H]2CC[C@]2(C)C(=O)CC[C@@H]12", "note": "[Epiandrosterone]", "light-induced TopBP1 condensate (z-score)": "-0.588 (inactive)"},
      {"smiles": "C[N+]1(C)[C@@H]2CC[C@H]1C[C@@H](OC(=O)C(CO)c1ccccc1)C2", "note": "(stereo not given in full) [Methylatropine nitrate]", "light-induced TopBP1 condensate (z-score)": "-0.568 (inactive)"},
      {"smiles": "C[C@]12CC[C@H](O)C[C@H]1CC[C@@H]1[C@@H]2C[C@@H](O)[C@]2(C)[C@@H](C3=CC(=O)OC3)CC[C@]12O", "note": "[Digoxigenin]", "light-induced TopBP1 condensate (z-score)": "-2.51 (active)"},
      {"smiles": "C[C@]12CC[C@H]3[C@@H](CCC4=CC(=O)CC[C@@H]43)[C@@H]1CC[C@@H]2O", "note": "[Nandrolone]", "light-induced TopBP1 condensate (z-score)": "2.28 (inactive)"},
      {"smiles": "CO[C@]12C[C@@H](COC(=O)c3cncc(Br)c3)CN(C)[C@@H]1Cc1cn(C)c3cccc2c13", "note": "[Nicergoline]", "light-induced TopBP1 condensate (z-score)": "-0.703 (inactive)"},
      {"smiles": "CC(=O)NC1CCSC1=O", "note": "(racemic) [N-Acetyl-DL-homocysteine Thiolactone]", "light-induced TopBP1 condensate (z-score)": "-0.247 (inactive)"},
      {"smiles": "CN1C(=O)COc2c(C(=O)NC3CN4CCC3CC4)cc(Cl)cc21", "note": "(stereo not given) [Azasetron hydrochloride]", "light-induced TopBP1 condensate (z-score)": "0.519 (inactive)"},
      {"smiles": "C[CH2][Hg][S]c1ccccc1C(=O)[O-].[Na+]", "note": "[Thimerosal]", "light-induced TopBP1 condensate (z-score)": "-8.21 (active)"},
      {"smiles": "C[C@]12CC[C@H](O)C[C@H]1CC[C@@H]1[C@@H]2CC[C@]2(C)[C@@H](C3=CC(=O)OC3)CC[C@]12O", "note": "[Digitoxigenin]", "light-induced TopBP1 condensate (z-score)": "-2.06 (active)"},
      {"smiles": "C[C@]12CCC(=O)C=C1C=C[C@@H]1[C@@H]2CC[C@@]2(C)[C@H]1CC[C@@]2(O)CCC(=O)O", "note": "[Canrenoic acid potassium salt]", "light-induced TopBP1 condensate (z-score)": "1.33 (inactive)"}
    ]}
  ]
}
